Molecules are shown by their SMILES. Inconclusive results are not listed. Where a call stands in place of a potency, no number is given. Calls of active or inactive are those of the source. The call rests on the fitted dose curve; in most records, active means well fitted curve in the direction sought with a large enough effect; inconclusive means small, poorly fitted or top-dose-only effect, or another doubt; inactive means no such curve, though single readings can be large; an effect the other way counts as inactive or inconclusive.

Our source for the Potency values is PubChem BioAssay (NCATS).

A short description of one experiment: Quantitative highthroughput screen to assess conditional lethalithy of NOMO1 cells grown in RPMI1640 with untreated serum (RPMI+s) (AID 1963876). Further: nearly all actives have a fitted effect of over 35% in size. Further: potency means the concentration at half of the fitted maximal effect. The settings on record: NOMO1 AML cells in RPMI+serum, CellTiter-Glo viability, 48 h; series mostly up to 45.8 µM. An outline of the steps:
(§1)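 Each medium arm—HPLM with 10% dialyzed FBS, or RPMI1640 with 5 mM glucose and 10% untreated or dialyzed FBS—was screened against an 11-point, 3-fold compound titration for 48 h at 37 °C, with CellTiter-Glo luminescence as endpoint.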
Take `COC(=O)C1=CO[C@@H](O)[C@@H]2C(CO)=CC[C@@H]12`: the Potency result was “inactive”.
With `CC1CC2C3CCC4=CC(=O)C=C[C@]4(C)[C@@]3(F)[C@@H](O)C[C@]2(C)[C@@]1(O)C(=O)CO` (stereo partly specified), the Potency entry is “inactive”.
On to `CC(C)OC(=O)CCCC=CC[C@@H]1[C@H](C=C[C@@H](O)COc2cccc(C(F)(F)F)c2)[C@H](O)C[C@@H]1O`, for which the Potency is 33.2 µM (active).
As to `CO[C@H]1C[C@@H]2CC[C@@H](C)[C@@](O)(O2)C(=O)C(=O)N2CCCC[C@@H]2C(=O)O[C@H]([C@H](C)C[C@@H]2CC[C@H](OP(C)(C)=O)[C@H](OC)C2)CC(=O)[C@H](C)C=C(C)[C@@H](O)[C@@H](OC)C(=O)[C@H](C)C[C@H](C)C=CC=CC=C1C`, the Potency entry was “inactive”.
For `CN(C)CCOc1ccc(-c2nc(-c3ccc4c(c3)CCC4=NO)c(-c3ccncc3)[nH]2)cc1`, the Potency entry was “inactive”.
Still for that read-out and setting: the entry for `COc1cc(=C2C=c3ccccc3=N2)[nH]c1=Cc1[nH]c(C)cc1C` is “inactive”.
Still for that read-out and setting: the entry for `COc1cc2ncnc(Nc3ccc(F)c(Cl)c3)c2cc1NC(=O)C=CCN1CCCCC1` is “inactive”; for `CC1(C)C(N(O)C(=O)Nc2ccc(Cl)cc2)N(c2ccc(Cl)cc2)C(=O)N1CC(=O)NN=CC=Cc1ccc([N+](=O)[O-])o1` (stereo unspecified) it is “inactive”.
On the same count and under the same terms, the entry for `CCc1ccc(C=C2SC(=S)NC2=O)cc1` is “inactive”.
On to `CC1(C)O[C@@H]2C[C@@H]3[C@H]4C[C@@H](F)C5=CC(=O)C=C[C@]5(C)[C@@]4(F)[C@@H](O)C[C@]3(C)[C@]2(C(=O)CO)O1`, for which the Potency entry was “inactive”.
For `CC[C@H]1OC(=O)[C@H](C)[C@@H](O[C@H]2C[C@@](C)(OC)[C@@H](O)[C@H](C)O2)[C@H](C)[C@@H](O[C@@H]2O[C@H](C)C[C@H](N(C)C)[C@@H]2O)[C@](C)(O)C[C@@H](C)CN(C)[C@H](C)[C@@H](O)[C@]1(C)O`, the Potency entry is “inactive”.
On the same count and under the same terms, as for `CC(=O)N1CCN(c2ccc(OC[C@H]3CO[C@](Cn4ccnc4)(c4ccc(Cl)cc4Cl)O3)cc2)CC1`, the entry is “inactive”.
The same measure, in the same setting: the entry for `CC(C)CN(C[C@H](O)[C@H](Cc1ccccc1)NC(=O)O[C@H]1CCOC1)S(=O)(=O)c1ccc(N)cc1` is “inactive”; for `Cc1ccc([C@@H]2O[C@H](CO)[C@@H](O)[C@H](O)[C@@H]2O)cc1Cc1ccc(-c2ccc(F)cc2)s1` it is “inactive”; for `COc1ccc2cc1Oc1ccc(cc1)C[C@H]1c3cc(c(OC)cc3CCN1C)Oc1c(OC)c(OC)cc3c1[C@H](C2)N(C)CC3` it is “inactive”.

The nature of the next experiment: Quantitative highthroughput screen to assess conditional lethalithy of NOMO1 cells grown in RPMI1640 with dialyzed fetal bovine serum (RPMI+ds) (AID 1963877). Further: nearly all actives have a fitted effect of over 30% in size. Further: potency means the concentration at half of the fitted maximal effect. The settings on record: NOMO1 in RPMI+dialyzed FBS viability, ATP luminescence, 48 h; series mostly up to 45.8 µM. An outline of the steps: as §1
With `COC(=O)C1=CO[C@@H](O)[C@@H]2C(CO)=CC[C@@H]12`, the Potency result is “inactive”.
Same read-out and setting: the entry for `CC1CC2C3CCC4=CC(=O)C=C[C@]4(C)[C@@]3(F)[C@@H](O)C[C@]2(C)[C@@]1(O)C(=O)CO` (stereo partly specified) is “inactive”; for `CO[C@H]1C[C@@H]2CC[C@@H](C)[C@@](O)(O2)C(=O)C(=O)N2CCCC[C@@H]2C(=O)O[C@H]([C@H](C)C[C@@H]2CC[C@H](OP(C)(C)=O)[C@H](OC)C2)CC(=O)[C@H](C)C=C(C)[C@@H](O)[C@@H](OC)C(=O)[C@H](C)C[C@H](C)C=CC=CC=C1C` it is “inactive”.
The same measure, in the same setting: the figure for `CN(C)CCOc1ccc(-c2nc(-c3ccc4c(c3)CCC4=NO)c(-c3ccncc3)[nH]2)cc1` is 18.7 µM (active).
The same measure, in the same setting: as for `COc1cc2ncnc(Nc3ccc(F)c(Cl)c3)c2cc1NC(=O)C=CCN1CCCCC1`, the entry is “inactive”.
As for `CC1(C)O[C@@H]2C[C@@H]3[C@H]4C[C@@H](F)C5=CC(=O)C=C[C@]5(C)[C@@]4(F)[C@@H](O)C[C@]3(C)[C@]2(C(=O)CO)O1`, the Potency entry is “inactive”.
Same read-out and setting: as for `CC[C@H]1OC(=O)[C@H](C)[C@@H](O[C@H]2C[C@@](C)(OC)[C@@H](O)[C@H](C)O2)[C@H](C)[C@@H](O[C@@H]2O[C@H](C)C[C@H](N(C)C)[C@@H]2O)[C@](C)(O)C[C@@H](C)CN(C)[C@H](C)[C@@H](O)[C@]1(C)O`, the entry is “inactive”; as for `CC(=O)N1CCN(c2ccc(OC[C@H]3CO[C@](Cn4ccnc4)(c4ccc(Cl)cc4Cl)O3)cc2)CC1`, “inactive”.
Still for that read-out and setting: as for `CC(C)CN(C[C@H](O)[C@H](Cc1ccccc1)NC(=O)O[C@H]1CCOC1)S(=O)(=O)c1ccc(N)cc1`, the entry is “inactive”; as for `Cc1ccc([C@@H]2O[C@H](CO)[C@@H](O)[C@H](O)[C@@H]2O)cc1Cc1ccc(-c2ccc(F)cc2)s1`, “inactive”.
Same read-out and setting: as for `COc1ccc2cc1Oc1ccc(cc1)C[C@H]1c3cc(c(OC)cc3CCN1C)Oc1c(OC)c(OC)cc3c1[C@H](C2)N(C)CC3`, the entry is “inactive”.

A short description of the next experiment: Quantitative highthroughput screen to assess conditional lethalithy of NOMO1 cells grown in Human Plasma-Like Medium with dialyzed fetal bovine serum (HPLM+ds) (AID 1963878). Further: nearly all actives have a fitted effect of over 35% in size. The settings on record: NOMO1 AML cells in HPLM+ds, CellTiter-Glo viability, 48 h; series mostly up to 45.8 µM. An outline of the steps: as §1
With `CC1CC2C3CCC4=CC(=O)C=C[C@]4(C)[C@@]3(F)[C@@H](O)C[C@]2(C)[C@@]1(O)C(=O)CO` (stereo partly specified), the Potency result is “inactive”.
For the compound `CC1(C)O[C@@H]2C[C@@H]3[C@H]4C[C@@H](F)C5=CC(=O)C=C[C@]5(C)[C@@]4(F)[C@@H](O)C[C@]3(C)[C@]2(C(=O)CO)O1`, the Potency result is “inactive”.
The same measure, in the same setting: as for `CC[C@H]1OC(=O)[C@H](C)[C@@H](O[C@H]2C[C@@](C)(OC)[C@@H](O)[C@H](C)O2)[C@H](C)[C@@H](O[C@@H]2O[C@H](C)C[C@H](N(C)C)[C@@H]2O)[C@](C)(O)C[C@@H](C)CN(C)[C@H](C)[C@@H](O)[C@]1(C)O`, the entry is “inactive”; as for `CC(C)CN(C[C@H](O)[C@H](Cc1ccccc1)NC(=O)O[C@H]1CCOC1)S(=O)(=O)c1ccc(N)cc1`, “inactive”; as for `COc1ccc2cc1Oc1ccc(cc1)C[C@H]1c3cc(c(OC)cc3CCN1C)Oc1c(OC)c(OC)cc3c1[C@H](C2)N(C)CC3`, “inactive”.
